The supplement of paper PMC3545927
The other results are listed elsewhere or left out. The true hit rate is not given.

Target: furin, P09958
Assay: furin cleavage Z-score vs untreated control; higher = more cleavage, active = 3.5 or more, inactive = 1 or less, 8 variable residues between constant flanks
Outline: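 The cleavage Z-score was derived for purified furin acting on 8-mer peptides held on magnetic beads and fused to a cDNA oligonucleotide. Digests lasted 7.5, 15 or 30 min at 1:10 enzyme:substrate in 50 mM HEPES pH 7.5 with CaCl2 and NaCl. Sequencing counts of released DNA, log-transformed against furin-free reactions, were lowess-adjusted and scaled by median absolute deviation.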

Chain of furin, P09958 (P09958 whole entry): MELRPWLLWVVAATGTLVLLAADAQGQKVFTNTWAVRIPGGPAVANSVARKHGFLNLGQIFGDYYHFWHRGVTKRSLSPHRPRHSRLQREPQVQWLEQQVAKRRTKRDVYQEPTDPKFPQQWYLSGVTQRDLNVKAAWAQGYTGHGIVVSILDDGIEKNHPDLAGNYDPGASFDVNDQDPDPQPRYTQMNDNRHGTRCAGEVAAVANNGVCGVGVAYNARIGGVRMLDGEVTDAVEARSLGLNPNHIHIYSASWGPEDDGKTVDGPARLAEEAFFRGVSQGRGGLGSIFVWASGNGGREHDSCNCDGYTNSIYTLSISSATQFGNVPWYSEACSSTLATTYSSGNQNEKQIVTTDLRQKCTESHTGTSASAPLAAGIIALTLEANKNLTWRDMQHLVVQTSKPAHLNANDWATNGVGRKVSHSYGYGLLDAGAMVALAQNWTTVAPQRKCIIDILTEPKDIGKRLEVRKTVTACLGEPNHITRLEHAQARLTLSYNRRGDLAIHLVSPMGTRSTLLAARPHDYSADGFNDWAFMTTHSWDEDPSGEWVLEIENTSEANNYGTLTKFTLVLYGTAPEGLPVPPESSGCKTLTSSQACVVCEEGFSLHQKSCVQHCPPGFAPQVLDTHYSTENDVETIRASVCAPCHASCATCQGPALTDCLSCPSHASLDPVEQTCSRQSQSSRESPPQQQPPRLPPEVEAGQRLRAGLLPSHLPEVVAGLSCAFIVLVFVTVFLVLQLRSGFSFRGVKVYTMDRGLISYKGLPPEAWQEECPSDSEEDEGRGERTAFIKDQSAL

| Sequence | furin cleavage Z-score (7.5 min) | furin cleavage Z-score (15 min) | furin cleavage Z-score (30 min) |
| --- | --- | --- | --- |
| CALLLLLALPAGNASASA [HC559] | -0.496 (inactive) | -0.0246 (inactive) | -1.1 (inactive) |
| CATDPCSGSWAGNASASA [HC1851] | -1.13 (inactive) | -1.19 (inactive) | -1.08 (inactive) |
| CAAILDMIAGAGNASASA [HC332] | 0.577 (inactive) | 0.516 (inactive) | -0.84 (inactive) |
| CASKAHGIDPAGNASASA [HC795] | -1.17 (inactive) | -1.03 (inactive) | 1.13 |
| CASKSLSKRSAGNASASA [FS-721] | 8.05 (active) | 10.1 (active) | 6.73 (active) |
| CATVPCSGSWAGNASASA [HC1850] | -0.242 (inactive) | -1.82 (inactive) | -1.24 (inactive) |
| CARHYRPTGYAGNASASA [FS-2682] | -1.08 (inactive) | -0.433 (inactive) | -0.26 (inactive) |
| CATDALMTGYAGNASASA [HC879] | 0.343 (inactive) | 0.0305 (inactive) | 0.976 (inactive) |
| CAPPDSDAESAGNASASA [HC1349] | -1.81 (inactive) | -1.84 (inactive) | -0.313 (inactive) |
| CARKRREAESAGNASASA [FS-2972] | 12 (active) | 12.2 (active) | 8.7 (active) |
| CARKRRSIRYAGNASASA [FS-2975] | 8.7 (active) | 10.2 (active) | 9.27 (active) |
| CARKRRGTKGAGNASASA [FS-1959] | 8.4 (active) | 9.53 (active) | 8.24 (active) |
| CARKRRGTGYAGNASASA [FS-2565] | 9.5 (active) | 11.3 (active) | 9.57 (active) |
| CARKDRRKKGAGNASASA [FS-2035] | 0.369 (inactive) | 0.879 (inactive) | 1.04 |
| CARKRRIVSGAGNASASA [FS-2348] | -0.706 (inactive) | 0.0646 (inactive) | -1.35 (inactive) |
| CAVVCESMSYAGNASASA [HC93] | 1.27 | 1.17 | 0.112 (inactive) |
| CAGLPVCQDHAGNASASA [HC934] | -1.12 (inactive) | -0.715 (inactive) | -0.789 (inactive) |
| CAMEECSQHVAGNASASA [HC1770] | 0.37 (inactive) | -0.816 (inactive) | 0.885 (inactive) |
| CAGLAGAAIGAGNASASA [HC1077] | 0.0949 (inactive) | -0.583 (inactive) | -1.05 (inactive) |
| CATTPCSGSRAGNASASA [HC1933] | -1.1 (inactive) | 1.02 | 0.7 (inactive) |
| CAEWVVCCSMAGNASASA [HC2128] | -0.594 (inactive) | 0.0553 (inactive) | 0.122 (inactive) |
| CANKRRGGTAAGNASASA [WN5] | -0.513 (inactive) | -0.365 (inactive) | 0.516 (inactive) |
| CARKHPDATYAGNASASA [HC454] | -0.794 (inactive) | -0.15 (inactive) | -3 (inactive) |
| CARKRRGGPSAGNASASA [FS-2564] | 3.55 (active) | 5.66 (active) | 4.4 (active) |
| CARKRRTATYAGNASASA [FS-2977] | 4.55 (active) | 6.85 (active) | 6.75 (active) |
| CARKRRTGFGAGNASASA [FS-2978] | -1.31 (inactive) | 1.08 | 1.25 |
| CARKRRCSLSAGNASASA [FS-1829] | 4.81 (active) | 7.32 (active) | 6.54 (active) |
| CATDVVCCSMAGNASASA [HC2118] | 1.2 | 0.0514 (inactive) | -0.681 (inactive) |
